Reference: PubChem BioAssay (Tox21)
“And” between values parts separate entries of the source, which are not always exact repeats. Identical values can stand only once. Inconclusive results are not listed. Some structures have more than one record in an assay (separate samples or runs), and their calls can disagree. The source made the active and inactive calls. Unless noted, calls come from the whole dose curve; as a rule, active = well fitted curve in the direction sought with a large enough effect in the repeat runs; inconclusive = weak or mixed curves; inactive = no such curve, though single readings can be large; an effect the other way counts as inactive or inconclusive.

Tests used:
[1] = biological target: Peroxisome proliferator-activated receptor delta (Homo sapiens) (UniProt Q03181); assay: qHTS assay to identify small molecule agonists of the peroxisome proliferator-activated receptor delta (PPARd) signaling pathway (AID 743212; calls by dose curve); settings: HEK293H PPARd-UAS-bla, beta-lactamase FRET ratio, 17 h; series mostly up to 62.6 µM
Chain of Peroxisome proliferator-activated receptor delta (Homo sapiens) (Q03181 whole entry, looked up): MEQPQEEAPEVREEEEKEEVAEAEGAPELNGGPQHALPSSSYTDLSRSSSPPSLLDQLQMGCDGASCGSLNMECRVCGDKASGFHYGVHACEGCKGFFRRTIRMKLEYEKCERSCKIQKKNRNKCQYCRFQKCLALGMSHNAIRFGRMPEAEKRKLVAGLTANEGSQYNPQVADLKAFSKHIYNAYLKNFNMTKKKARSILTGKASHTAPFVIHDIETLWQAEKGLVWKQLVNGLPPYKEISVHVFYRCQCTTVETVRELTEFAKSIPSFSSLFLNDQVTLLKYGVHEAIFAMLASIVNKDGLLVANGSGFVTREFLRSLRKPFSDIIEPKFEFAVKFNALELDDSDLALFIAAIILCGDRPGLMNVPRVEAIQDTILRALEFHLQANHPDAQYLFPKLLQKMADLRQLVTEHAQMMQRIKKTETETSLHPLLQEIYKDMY
Summary of the method: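 GeneBLAzer PPARd UAS-bla HEK293H cells (beta-lactamase reporter under UAS control), plated and rested 5 h at 37 C, then exposed to compounds in DMSO at 37 C; LiveBLAzer B/G FRET substrate added, 2 h room temperature, fluorescence read.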

[2] = qHTS assay to identify small molecule antagonists of the peroxisome proliferator-activated receptor delta (PPARd) signaling pathway - cell viability counter screen (AID 743213); settings: PPARd-bla HEK293H viability, CellTiter-Glo luminescence, 17 h; series mostly up to 62 µM; note: nearly all actives have a fitted effect of over 50% in size; note: potency is the fitted concentration of half-maximal effect
Summary of the method: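 CellTiter-Glo was added to PPARd-bla HEK293H wells following 17 h compound treatment in the presence of 300 nM L165041. Luminescence was recorded after 30 min at room temperature.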

[3] = biological target: Bile acid receptor (Homo sapiens) (UniProt Q96RI1); assay: qHTS assay to identify small molecule antagonists of the farnesoid-X-receptor (FXR) signaling pathway (AID 743217; active = well fitted inhibition curve with a large enough effect in the signal ratio in the repeat runs, not every such curve was filed as active; the % refers to the signal ratio; note: potency is the fitted concentration of half-maximal effect); settings: HEK293T FXR-UAS-bla, beta-lactamase ratio, CDCA-stimulated, 16 h; series mostly up to 62.6 µM
Chain of Bile acid receptor (Homo sapiens) (Q96RI1 whole entry, looked up): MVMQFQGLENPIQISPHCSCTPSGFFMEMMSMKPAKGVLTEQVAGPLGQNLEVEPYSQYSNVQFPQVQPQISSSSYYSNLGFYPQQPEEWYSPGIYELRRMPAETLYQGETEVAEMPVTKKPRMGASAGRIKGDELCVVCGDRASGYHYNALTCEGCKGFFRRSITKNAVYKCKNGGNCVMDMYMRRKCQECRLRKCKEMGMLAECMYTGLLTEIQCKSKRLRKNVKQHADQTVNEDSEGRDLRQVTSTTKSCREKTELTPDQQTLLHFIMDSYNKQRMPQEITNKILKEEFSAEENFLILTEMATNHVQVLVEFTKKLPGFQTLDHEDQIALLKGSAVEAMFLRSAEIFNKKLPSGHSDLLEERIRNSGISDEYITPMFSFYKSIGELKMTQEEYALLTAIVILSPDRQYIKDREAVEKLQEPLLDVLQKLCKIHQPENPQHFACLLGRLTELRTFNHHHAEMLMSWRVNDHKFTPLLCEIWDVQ
Summary of the method: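 GeneBLAzer FXR-UAS-bla HEK 293T, CDCA-stimulated (50 uM final). Compound treatment 16 h, 37 °C. Detection: beta-lactamase cleavage of B/G FRET substrate, fluorescence.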

[4] = biological target: Bile acid receptor (Homo sapiens) (UniProt Q96RI1); assay: qHTS assay to identify small molecule agonists of the farnesoid-X-receptor (FXR) signaling pathway (AID 743220; active = well fitted activation curve with a large enough effect in the signal ratio in the repeat runs, not every such curve was filed as active; the % refers to the signal ratio); settings: HEK293T FXR-UAS-bla, beta-lactamase FRET ratio, 16 h; series mostly up to 62.6 µM
Summary of the method: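 Beta-lactamase reporter under UAS control in GeneBLAzer FXR HEK 293T cells (5000/well) measured with LiveBLAzer FRET substrate after 2 h at room temperature. Compound exposure lasted 16 h at 37C.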

[5] = qHTS assay to identify small molecule antagonists of the farnesoid-X-receptor (FXR) signaling pathway - cell viability counter screen (AID 743221; active = well fitted cell-killing curve with a large enough effect in the repeat runs, not every such curve was filed as active; note: nearly all actives have a fitted effect of over 50% in size; note: potency is the fitted concentration of half-maximal effect); settings: FXR-bla HEK293T viability, CellTiter-Glo luminescence, 16 h; series mostly up to 62.6 µM
Summary of the method: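 Multiplexed counter screen: viability of FXR-bla HEK 293T cells under agonist stimulation by chenodeoxycholic acid (50 uM, final) and test compound for 16 h at 37 C, measured by CellTiter-Glo luminescence in the reporter wells.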

[6] = biological target: Vitamin D3 receptor (Homo sapiens) (UniProt P11473); assay: qHTS assay to identify small molecule agonists of the vitamin D receptor (VDR) signaling pathway (AID 743222; calls by dose curve); settings: HEK293T VDR-UAS-bla, beta-lactamase FRET ratio, 16 h; series mostly up to 63.5 µM
Chain of Vitamin D3 receptor (Homo sapiens) (P11473 whole entry, looked up): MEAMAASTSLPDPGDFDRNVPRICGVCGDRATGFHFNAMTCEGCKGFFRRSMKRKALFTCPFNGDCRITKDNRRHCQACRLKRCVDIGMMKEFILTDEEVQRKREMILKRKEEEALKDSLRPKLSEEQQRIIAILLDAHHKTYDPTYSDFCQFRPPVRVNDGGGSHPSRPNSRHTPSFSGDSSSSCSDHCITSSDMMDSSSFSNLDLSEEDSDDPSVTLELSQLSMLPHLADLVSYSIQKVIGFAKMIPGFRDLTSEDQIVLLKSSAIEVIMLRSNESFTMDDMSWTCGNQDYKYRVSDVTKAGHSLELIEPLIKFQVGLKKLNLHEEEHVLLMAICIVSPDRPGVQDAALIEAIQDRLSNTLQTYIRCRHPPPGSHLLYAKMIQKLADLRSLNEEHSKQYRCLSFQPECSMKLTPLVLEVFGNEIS
Summary of the method: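 In VDR-bla cells, compound-induced beta-lactamase expression is quantified by FRET substrate fluorescence. Treatment lasts 16 h at 37C; substrate develops 2 h at room temperature.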

[7] = qHTS assay to identify small molecule agonists of the vitamin D receptor (VDR) signaling pathway - cell viability counter screen (AID 743224); settings: VDR-bla HEK293T viability, CellTiter-Glo luminescence, 16 h; series mostly up to 62.6 µM; note: nearly all actives have a fitted effect of over 50% in size; note: potency is the fitted concentration of half-maximal effect
Summary of the method: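 Plated VDR-bla cells (4 h, 37C) received compound, incubated 16 h, then LiveBLAzer substrate 2 h RT; CellTiter-Glo added afterwards, luminescence read at 30 min.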

[8] = biological target: Peroxisome proliferator-activated receptor delta (Homo sapiens) (UniProt Q03181); assay: qHTS assay to identify small molecule antagonists of the peroxisome proliferator-activated receptor delta (PPARd) signaling pathway (AID 743215; active = well fitted inhibition curve with a large enough effect in the signal ratio in the repeat runs, not every such curve was filed as active; the % refers to the signal ratio;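 note: cells stimulated with agonist L165041 at 300 nM final during compound exposure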; note: potency is the fitted concentration of half-maximal effect); settings: HEK293H PPARd-UAS-bla, beta-lactamase FRET ratio, antagonist, 17 h; series mostly up to 62 µM
Summary of the method: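 HEK293H UAS-bla, PPARd; agonist L165041 300 nM final with cpd in DMSO; 37 C 17 h; FRET substrate, RT 2 h; fluorescence intensity.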

[9] = qHTS assay to identify small molecule agonists of the farnesoid-X-receptor (FXR) signaling pathway - cell viability counter screen (AID 743218); settings: FXR-bla HEK293T viability, CellTiter-Glo luminescence, 16 h; series mostly up to 62.6 µM; note: nearly all actives have a fitted effect of over 45% in size; note: potency is the fitted concentration of half-maximal effect
Summary of the method: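 Parallel cytotoxicity test: compound-treated (16 h, 37 C) HEK 293T FXR-bla reporter cells were lysed with CellTiter-Glo and luminescence recorded.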

[10] = biological target: Vitamin D3 receptor (Homo sapiens) (UniProt P11473); assay: qHTS assay to identify small molecule antagonists of the vitamin D receptor (VDR) signaling pathway (AID 743223; active = well fitted inhibition curve with a large enough effect in the signal ratio in the repeat runs, not every such curve was filed as active; the % refers to the signal ratio); settings: VDR-UAS-bla HEK293T, beta-lactamase FRET ratio, 16 h; series mostly up to 61 µM
Summary of the method: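 Cells carrying a VDR-driven beta-lactamase reporter (VDR-bla) were co-treated with compound and 3 nM final 1alpha,25-dihydroxyvitamin D3 for 16 h at 37C; reporter activity was measured as FRET substrate fluorescence after 2 h at room temperature.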

Measured: Potency

O=[N+]([O-])c1ccc(Oc2ccc(C(F)(F)F)cc2[N+](=O)[O-])cc1
inactive: [1] | [2] | [3] | [4] | [5] | [6] | [7]

CC(C)CC(C)N (stereo unspecified)
inactive: [1] | [8] | [9] | [5] | [7]

Oc1ccc(C(c2ccc(O)cc2)(C(F)(F)F)C(F)(F)F)cc1
inactive: [1] | [2] | [8] | [9] | [5] | [6] | [10]
inactive and 54.9 µM (active): [7]

CC1(C)[C@H](C(=O)O[C@H](C#N)c2cccc(Oc3ccccc3)c2)[C@@H]1/C=C(\Cl)C(F)(F)F
inactive: [1] | [9] | [4]

N#CCCSCCC#N
inactive: [1] | [2] | [8] | [9] | [7]

CC(C)N1C(=O)N(c2ccccc2)CSC1=NC(C)(C)C
inactive: [1] | [5] | [6]
active: [7] 49 µM

CCC(C)(C)C(=O)OC1=C(c2ccc(Cl)cc2Cl)C(=O)OC12CCCCC2
inactive: [1] | [2] | [8] | [9] | [4] | [7]

BrCBr
inactive: [1] | [2] | [8] | [9] | [10] | [7]

Nc1ccccc1C(=O)OC/C=C/c1ccccc1
active: [7] 49.1 µM
inactive: [1] | [2] | [8] | [5]

FC(F)(F)c1cccc(C2=CCN(CCc3ccc4ccccc4c3)CC2)c1
inactive: [1] | [2] | [3] | [9] | [4] | [5] | [6] | [10]

CC(C)(C)c1cc([N+](=O)[O-])cc(C(C)(C)C)c1O
active: [7] 12.3 µM
inactive: [1] | [2] | [8] | [9] | [4] | [6]

CN(C)c1ccc(N=Nc2ccccc2)cc1
inactive: [2] | [8] | [3] | [9] | [4] | [5] | [10] | [7]

CC1(C)C(/C=C(\Cl)C(F)(F)F)C1C(=O)OC(C#N)c1cccc(Oc2ccccc2)c1 (stereo unspecified)
active: [3] 17.7 µM
inactive: [1] | [2] | [8] | [9] | [4] | [5] | [10] | [7]

COP(=O)(OC)SCn1c(=O)oc2cc(Cl)cnc21
inactive: [1] | [2] | [5]

C[C@H]1CC[C@@H]2[C@@H](C)[C@H]3[C@H](C[C@H]4[C@@H]5CC=C6CC(O[C@@H]7O[C@H](CO)[C@H](O)[C@H](O[C@@H]8O[C@H](CO)[C@@H](O)[C@H](O)[C@H]8O)[C@H]7O[C@H]7O[C@@H](C)[C@H](O)[C@@H](O)[C@H]7O)CC[C@]6(C)[C@H]5CC[C@]34C)N2C1 (stereo partly specified)
active: [2] 25.3 µM | [9] 8.02 µM | [5] 14.3 µM
inactive: [1] | [8] | [10] | [7]

O=C(CCCN1CCC2(CC1)C(=O)NCN2c1ccccc1)c1ccc(F)cc1
inactive: [1] | [2] | [8] | [3] | [4] | [5] | [6] | [10]

CCc1nn(C)c(C(=O)NCc2ccc(C(C)(C)C)cc2)c1Cl
inactive: [1] | [4]
active: [2] 43.6 µM | [9] 49 µM | [7] 27.5 µM

Oc1ccc(C2(c3ccc(O)cc3)CCCCC2)cc1
inactive: [1] | [4]
active: [2] 46.4 µM | [8] 46.4 µM | [9] 23.2 µM | [7] 46.4 µM

O=C1c2ccccc2C(=O)C1C(=O)C(c1ccccc1)c1ccc(Cl)cc1 (stereo unspecified)
active: [9] 38.9 µM | [7] 21.9 µM
inactive: [1] | [2] | [5] | [10]

CC(C)OC(=O)C(O)(c1ccc(Cl)cc1)c1ccc(Cl)cc1
inactive: [2] | [8] | [3] | [9] | [4] | [5]

C1CCC2CCCCC2C1 (stereo unspecified)
inactive: [2] | [8] | [3] | [9] | [4] | [5] | [10] | [7]

BrC(Br)Br
inactive: [1] | [2] | [8] | [3] | [9] | [4] | [5] | [6] | [7]

O=[N+]([O-])c1ccc2ccc3cccc4ccc1c2c34
inactive: [2] | [8] | [3] | [9] | [4] | [5] | [10] | [7]

Fc1ccc(Oc2ccnc3cc(Cl)cc(Cl)c23)cc1
active: [7] 49 µM
inactive: [1] | [2] | [4] | [5]

ClC(Cl)=C(c1ccc(Cl)cc1)c1ccc(Cl)cc1
active: [9] 38.9 µM
inactive: [1] | [2] | [8] | [4] | [5] | [6] | [10]
inactive and 38.9 µM (active): [7]
